Drawing on ChEMBL document CHEMBL4513216, “Probing the Open Global Health Chemical Diversity Library for Multistage-Active Starting Points for Next-Generation Antimalarials” (ACS Infect Dis, 2020), this text covers INHIBITION for 56 compounds.

Molecules are shown by their SMILES. About 2,100 (3.2%) of roughly 65,000 compounds showed an effect of 50% or more. The median lay at about -52%. Only a selection was taken, and strong results are over-represented in it overall.

The test concerns Plasmodium falciparum. The experiment in a line: Screen against P. falciparum Asexual Blood Stage (ABS), at 5uM. The test is classed as functional, Dd2. As to conditions: tested at 5 uM.
As for `COc1ccccc1CNC(=O)COc1c(C)n(C)ccc1=O`, the INHIBITION was -82.3%.
The result for `O=C(CN1CCC(C(=O)c2cc(F)ccc2F)CC1)NC1CCCC1` reads -63.8%; that for `COc1ccc(-c2ccccc2CN)c(OC)c1`, 60.2%; that for `O=C(NCC(c1cccs1)N1CCOCC1)c1ccc(F)cc1Cl` (stereo unspecified), -46.5%.
Turning to `c1cnc(N2CCC3(CCN(Cc4cccnc4)CC3)CC2)nc1`, the INHIBITION is listed as -71.4%.
On to `Cc1cccc(CN2CCOC(C)(C(=O)N3CCOCC3)C2)n1` (stereo unspecified), for which the INHIBITION is reported as -28.9%.
For the compound `CC(C)(C)C(=O)N1CCC2(CNS(=O)(=O)c3cnccc3O2)C1` (stereo unspecified), the INHIBITION was -18.2%.
The result for `CC(C)OCCCN1CCCC(c2nc3ccccc3n2C(C)C)C1` (stereo unspecified) reads 56%.
With `c1ccc(OCC2CC2)c(CNC2CCc3ncnn3C2)c1` (stereo unspecified), the INHIBITION came out at 51.2%.
As to `CCSC1=Nc2c(cnn2-c2ccc(Cl)cc2)C2=NCCCN12`, the INHIBITION worked out at 67.3%.
As for `CC(C)c1cc(NC(=O)c2ccc([S+]([O-])C(C)C)cc2)[nH]n1` (stereo unspecified), the figure is -172%; as for `Cc1cnc(CN2CCOC(Cn3nc(C)cc3C)C2)cn1` (stereo unspecified), -20.8%; as for `CC[C@H]1CN(C(=O)c2ccc(-n3cnnc3)nc2)CC[C@@]1(C)O`, -129%.
For the compound `Clc1ccc(CNc2cnn(CCN3CCOCC3)c2)cc1Cl`, the INHIBITION was -55.6%.
Take `c1ccc(OCCNC2CCN(c3ncccn3)CC2)cc1`: the INHIBITION is recorded as -15.2%.
`CCc1csc(CNc2cc(C)nc(-c3cccnc3)n2)n1`: the INHIBITION is on record as 4.15%.
Take `Cc1ccc(N2CCCC(NCc3nnc(-c4ccco4)o3)C2)nn1` (stereo unspecified): the INHIBITION is 50.3%.
As to `Cc1csc2c(C3CCCN(C(=O)CCn4ccnc4)C3)nc(C)n12` (stereo unspecified), the INHIBITION is recorded as -97.3%.
For the compound `Cn1ccnc1C(NCc1ccc(Br)cc1)c1ccccc1` (stereo unspecified), the INHIBITION was determined as 52.2%.
In the case of `CC(C)N1CC[C@H]2[C@H](C[C@@H](Cn3cccn3)N2c2nccs2)C1`, the INHIBITION amounted to 66.3%.
As to `CN(C)CCn1ccnc1C1CCN(c2cc(N)nc(N)n2)CC1`, the INHIBITION was -90.3%.
As for `CN(C)C(=O)Cn1c2c(ccc1=O)CCN(Cc1cnn(C)c1)CC2`, the figure is -39.8%.
In the case of `CS(=O)(=O)N1C[C@@H]2COC[C@]2(CN2CCOCC2)C1`, the INHIBITION was -107%.
On to `O=C(NCCN1CCCCC1)c1ccn(-c2ccccc2)n1`, for which the INHIBITION is recorded as -37.9%.
For the compound `COc1ccccc1C(=O)Nc1ccc(OC2CCN(C)CC2)cc1`, the INHIBITION is reported as 64.2%.
The result for `Cc1ccc(O)c(CN(CCCn2ccnc2)Cc2ccc(C)s2)c1` reads 43%; that for `C[C@@H](O)CNC(=O)c1nc(CC(=O)Nc2ccccc2)no1`, -40.2%.
As for `CC(C)(CO)NCc1nn(Cc2ccccc2)nc1-c1ccccc1`, the INHIBITION was 14.1%.
As for `O=C(CCN1CCCO1)NC1CCCN(CC2CCCCC2)C1` (stereo unspecified), the figure is -105%.
Take `CN1CCN(c2nccc(-c3cncnc3C3CCCCC3)n2)CC1`: the INHIBITION is 62.3%.
The result for `Cn1nccc1CNC(=O)Nc1cc(C(F)(F)F)c[nH]c1=O` reads -32.9%.
Consider `CC1c2ccsc2CCN1Cc1cc2c(cc1O)OCO2` (stereo unspecified), for which the INHIBITION is 27.2%.
Turning to `Cc1csc(C(=O)N2CCC(O)(CN3CCc4ccccc4C3)C2)c1` (stereo unspecified), the INHIBITION is recorded as -1.9%.
As for `CN1CCOC(CNC(=O)COc2ccc(F)cc2F)C1` (stereo unspecified), the figure is -69.6%; as for `Cn1cc(NC(=O)N2CCC(c3ccccc3)CC2)ccc1=O`, -187%.
In the case of `NCCC1CN(c2nc(-c3ccccc3)nc3c2CCNC3)CCO1` (stereo unspecified), the INHIBITION is reported as 66.1%.
Take `O=C(c1cccnc1N1CCCCC1)N1CCCC(n2ccnc2)C1` (stereo unspecified): the INHIBITION is on record as 29.5%.
On to `O=C1CC(c2ccccc2)c2cnn(C3CCCC3)c2N1` (stereo unspecified), for which the INHIBITION is given as -173%.
`Cn1cc(N2CC3(CCN(C(=O)c4cccn4C)CC3)OCC2=O)cn1`: the INHIBITION is recorded as -94.7%.
Regarding `Nc1ncccc1C(=O)NCc1cccc(Br)c1`, the INHIBITION was determined as -72%.
In the case of `CN(C)CCCn1ccc(-c2cccc(-c3ccccn3)c2)n1`, the INHIBITION was 61%.
On to `CC(=O)N(Cc1ncc(C(C)C)o1)C1CCN(Cc2ccno2)C1` (stereo unspecified), for which the INHIBITION is listed as 45.7%.
For `Cc1ccc(N2CC[C@H]3O[C@@H](C(=O)N4CCCO4)CC[C@H]32)nn1`, the INHIBITION is -24.1%.
On to `O=C(NCc1cc(=O)n2c(n1)CN(CC1CC1)CCC2)c1ccsc1`, for which the INHIBITION is -69.7%.
Consider `CCCC(=O)N1CCCN(C(=O)c2oc(C)nc2C)CC1`, for which the INHIBITION was determined as -111%.
Take `CC(C)(C)n1ncc(NCC(O)c2ccccc2)c(Cl)c1=O` (stereo unspecified): the INHIBITION is given as -162%.
As for `Cc1ccc(CN2CCc3nnc(COCCN(C)C)n3CC2)o1`, the INHIBITION is reported as -116%.
Take `CN1CCCC1c1cccc(Cc2ccccc2F)n1` (stereo unspecified): the INHIBITION is given as -1.19%.
With `CCC(O)(CNCc1ccncc1)c1ccc(Br)cc1` (stereo unspecified), the INHIBITION is 8.37%.
As for `CN(C)c1ncc(C2Nc3cc(Cl)ccc3C3=NCCCN32)cn1` (stereo unspecified), the INHIBITION is -9.81%.
As for `OC1CCN(c2ccnc(NCCc3ccccc3Cl)n2)CC1`, the figure is -50.8%; as for `CC(C)CC(C)NCc1cccnc1N1CCOCC1` (stereo unspecified), 60.8%.
Consider `CNC(=O)[C@H]1CO[C@H]2CCN(Cc3ccc4ccccc4n3)C[C@H]2C1`, for which the INHIBITION came to -51.5%.
As to `Cc1ccc(CN(CCCn2ccnc2)Cc2c[nH]cn2)s1`, the INHIBITION is 21.2%.
With `c1cncc(COc2ccccc2CNC2CCc3ncnn3C2)c1` (stereo unspecified), the INHIBITION was -137%.
`CCCNC(=O)c1cccc(CNCc2csc(C(C)C)n2)c1`: the INHIBITION is -48.2%.
